Test results published in the supplement of paper PMC12669032.

Experiments:
Assay in all cases: growth AUC relative to DMSO control (median of replicates) (fraction); higher = more growth (less inhibition), active = hit call of the paper
Conditions in all cases: 20 µM; 24 h;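 active = AUC reduced over 20% with Padj below 0.05 in at least 2 of 3 replicates; inactive = otherwise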
Coprococcus comes = test system: Coprococcus comes
Method in brief: (§1)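 Area under the growth curve was normalised to the plate median of solvent-only wells, except on the industrial chemical plate, where row and column medians were used. Curves came from gut bacterial monocultures grown anaerobically at 37 °C in mGAM with 20 µM compound (1% DMSO), starting at OD600 0.05 and read at OD600 every hour for 24 h. The minimum OD of each curve was set to 0, and values are medians of three biological replicates grown on separate days.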

Escherichia coli ED1a = test system: Escherichia coli ED1a
Method in brief: as §1

Escherichia coli IAI1 = test system: Escherichia coli IAI1
Method in brief: as §1

Eubacterium rectale = test system: Eubacterium rectale
Method in brief: as §1

[1] = test system: Fusobacterium nucleatum subsp. animalis
Method in brief: as §1

Lactobacillus gasseri = test system: Lactobacillus gasseri
Method in brief: as §1

Lactobacillus paracasei = test system: Lactobacillus paracasei
Method in brief: as §1

Odoribacter splanchnicus = test system: Odoribacter splanchnicus
Method in brief: as §1

[2] = test system: Parabacteroides distasonis
Method in brief: as §1

Parabacteroides merdae = test system: Parabacteroides merdae
Method in brief: as §1

Roseburia intestinalis = test system: Roseburia intestinalis
Method in brief: as §1

Streptococcus salivarius = test system: Streptococcus salivarius
Method in brief: as §1

Measured: growth AUC

CCc1ccc(C(c2ccc(CC)cc2)C(Cl)Cl)cc1
inactive: Coprococcus comes 1.04 | Escherichia coli ED1a 1.02 | Escherichia coli IAI1 1.01 | Eubacterium rectale 0.935 | [1] 0.939 | Lactobacillus gasseri 0.938 | Lactobacillus paracasei 0.996 | Odoribacter splanchnicus 1 | [2] 0.976 | Parabacteroides merdae 0.882 | Roseburia intestinalis 1 | Streptococcus salivarius 0.963

Nc1ccc(S(=O)(=O)Nc2nccs2)cc1
inactive: Coprococcus comes 1.02 | Escherichia coli ED1a 0.994 | Escherichia coli IAI1 0.968 | Eubacterium rectale 0.97 | [1] 0.993 | Lactobacillus gasseri 0.97 | Lactobacillus paracasei 1.02 | Odoribacter splanchnicus 0.987 | [2] 1 | Parabacteroides merdae 1.03 | Roseburia intestinalis 0.993 | Streptococcus salivarius 1.02

CCCCOCCOC(=O)COc1nc(Cl)c(Cl)cc1Cl
inactive: Coprococcus comes 0.982 | Escherichia coli ED1a 0.994 | Escherichia coli IAI1 0.973 | Eubacterium rectale 1.02 | [1] 0.984 | Lactobacillus gasseri 0.917 | Lactobacillus paracasei 0.962 | Odoribacter splanchnicus 1.09 | [2] 0.978 | Parabacteroides merdae 0.956 | Roseburia intestinalis 0.995 | Streptococcus salivarius 0.998

CN(C(=O)NC(C)(C)c1ccccc1)c1ccccc1
inactive: Coprococcus comes 1.01 | Escherichia coli ED1a 1.01 | Escherichia coli IAI1 0.974 | Eubacterium rectale 0.981 | [1] 0.909 | Lactobacillus gasseri 1.01 | Lactobacillus paracasei 0.951 | Odoribacter splanchnicus 1.1 | [2] 0.952 | Parabacteroides merdae 1 | Roseburia intestinalis 1.02 | Streptococcus salivarius 0.933

C#CC(C)N(C)C(=O)Nc1ccc(Cl)cc1 (stereo not given)
inactive: Coprococcus comes 1.05 | Escherichia coli ED1a 1.04 | Escherichia coli IAI1 0.988 | Eubacterium rectale 1 | [1] 1.03 | Lactobacillus gasseri 1.07 | Lactobacillus paracasei 1.02 | Odoribacter splanchnicus 0.994 | [2] 0.95 | Parabacteroides merdae 1.01 | Roseburia intestinalis 0.992 | Streptococcus salivarius 0.993

CCc1cccc(C)c1NC(=O)C(=O)O
inactive: Coprococcus comes 0.985 | Escherichia coli ED1a 1.02 | Escherichia coli IAI1 1 | Eubacterium rectale 0.989 | [1] 0.981 | Lactobacillus gasseri 0.916 | Lactobacillus paracasei 0.969 | Odoribacter splanchnicus 0.998 | [2] 0.982 | Parabacteroides merdae 1.03 | Roseburia intestinalis 0.953 | Streptococcus salivarius 0.994

CCc1cccc(C)c1N(C(=O)CS(=O)(=O)[O-])C(C)COC.[Na+] (stereo not given)
inactive: Coprococcus comes 0.948 | Escherichia coli ED1a 0.954 | Escherichia coli IAI1 0.941 | Eubacterium rectale 1.05 | [1] 0.881 | Lactobacillus gasseri 0.91 | Lactobacillus paracasei 1.02 | Odoribacter splanchnicus 0.908 | [2] 0.925 | Parabacteroides merdae 0.941 | Roseburia intestinalis 0.925 | Streptococcus salivarius 0.878

CC(C)C1C2CCC1c1c(NC(=O)c3cn(C)nc3C(F)F)cccc12 (stereo not given)
inactive: Coprococcus comes 0.966 | Escherichia coli ED1a 1 | Escherichia coli IAI1 0.957 | Eubacterium rectale 0.971 | [1] 0.906 | Lactobacillus gasseri 0.702 | Lactobacillus paracasei 0.965 | Odoribacter splanchnicus 0.758 | Parabacteroides merdae 0.862 | Roseburia intestinalis 0.861 | Streptococcus salivarius 0.927
active: [2] 0.533

CCOc1nc(F)cc2nc(S(=O)(=O)Nc3c(Cl)cccc3C(=O)OC)nn12
inactive: Coprococcus comes 0.984 | Escherichia coli ED1a 0.991 | Escherichia coli IAI1 1.01 | Eubacterium rectale 0.967 | [1] 0.995 | Lactobacillus gasseri 1.01 | Lactobacillus paracasei 1.06 | Odoribacter splanchnicus 1.04 | [2] 1.05 | Parabacteroides merdae 1.02 | Roseburia intestinalis 1.04 | Streptococcus salivarius 1.01

c1ccc2c(c1)Cc1ccccc1-2
inactive: Coprococcus comes 1.01 | Escherichia coli ED1a 1.03 | Escherichia coli IAI1 1 | Eubacterium rectale 1 | [1] 1.03 | Lactobacillus gasseri 1.05 | Lactobacillus paracasei 1.05 | Odoribacter splanchnicus 1.05 | [2] 0.962 | Parabacteroides merdae 1.02 | Roseburia intestinalis 1 | Streptococcus salivarius 0.985

O=S(Cc1ccc(Cl)cc1)c1ccc(Cl)cc1 (stereo not given)
inactive: Coprococcus comes 1 | Escherichia coli ED1a 0.986 | Escherichia coli IAI1 0.981 | Eubacterium rectale 1.09 | [1] 0.94 | Lactobacillus gasseri 0.899 | Lactobacillus paracasei 1.24 | Odoribacter splanchnicus 1.01 | [2] 0.947 | Parabacteroides merdae 1 | Roseburia intestinalis 1.01 | Streptococcus salivarius 0.984

CC1(C)C(C(=O)OC(C#N)c2cccc(Oc3ccccc3)c2)C1C(Br)C(Br)(Br)Br (stereo not given)
inactive: Coprococcus comes 0.99 | Escherichia coli ED1a 1.02 | Escherichia coli IAI1 1.01 | Eubacterium rectale 0.996 | [1] 1.05 | Lactobacillus gasseri 1.04 | Lactobacillus paracasei 1.12 | Odoribacter splanchnicus 1.06 | [2] 0.998 | Parabacteroides merdae 1 | Roseburia intestinalis 0.932 | Streptococcus salivarius 0.972

CCNc1nc(NCC)nc(OC)n1
inactive: Coprococcus comes 1.05 | Escherichia coli ED1a 1.03 | Escherichia coli IAI1 0.975 | Eubacterium rectale 1 | [1] 1.01 | Lactobacillus gasseri 0.921 | Lactobacillus paracasei 0.977 | Odoribacter splanchnicus 1.01 | [2] 1.04 | Parabacteroides merdae 1 | Roseburia intestinalis 0.993 | Streptococcus salivarius 1.01

CCOC(=O)/C(Cl)=C/c1cc(N2C(=O)C3=C(CCCC3)C2=O)ccc1Cl
inactive: Coprococcus comes 0.97 | Escherichia coli ED1a 1 | Escherichia coli IAI1 1.02 | Eubacterium rectale 0.951 | [1] 0.954 | Lactobacillus gasseri 1.1 | Lactobacillus paracasei 0.473 | Odoribacter splanchnicus 1.1 | [2] 0.971 | Parabacteroides merdae 0.948 | Roseburia intestinalis 0.981 | Streptococcus salivarius 0.96

CCCN(CCOc1c(Cl)cc(Cl)cc1Cl)C(=O)NC=O
inactive: Coprococcus comes 0.965 | Escherichia coli ED1a 1.04 | Escherichia coli IAI1 0.993 | Eubacterium rectale 1.02 | [1] 1.01 | Lactobacillus gasseri 1.09 | Lactobacillus paracasei 0.9 | Odoribacter splanchnicus 0.956 | [2] 0.925 | Parabacteroides merdae 0.991 | Roseburia intestinalis 0.979 | Streptococcus salivarius 0.993

CCNc1nc(NC(C)CC)nc(OC)n1 (stereo not given)
inactive: Coprococcus comes 1.02 | Escherichia coli ED1a 0.992 | Escherichia coli IAI1 0.994 | Eubacterium rectale 0.961 | [1] 1.05 | Lactobacillus gasseri 1.11 | Lactobacillus paracasei 1.12 | Odoribacter splanchnicus 1 | [2] 0.996 | Parabacteroides merdae 1.02 | Roseburia intestinalis 1.07 | Streptococcus salivarius 1.02

CN(C)C(=O)Nc1cc(C(C)(C)C)on1
inactive: Coprococcus comes 0.99 | Escherichia coli ED1a 0.997 | Escherichia coli IAI1 1.01 | Eubacterium rectale 0.949 | [1] 0.959 | Lactobacillus gasseri 1.06 | Lactobacillus paracasei 1 | Odoribacter splanchnicus 0.942 | [2] 1.01 | Parabacteroides merdae 1 | Roseburia intestinalis 1.03 | Streptococcus salivarius 1

CCCOc1nc2ccc(I)cc2c(=O)n1CCC
active: [2] 0.647
inactive: Coprococcus comes 1.04 | Escherichia coli ED1a 0.991 | Escherichia coli IAI1 0.974 | Eubacterium rectale 0.996 | [1] 0.973 | Lactobacillus gasseri 0.833 | Lactobacillus paracasei 0.976 | Odoribacter splanchnicus 1.05 | Parabacteroides merdae 0.923 | Roseburia intestinalis 0.942 | Streptococcus salivarius 0.994

CNC(=O)/C(=N/OC)c1ccccc1CO/N=C(C)/C(=N/OC)C(/C)=N/OC
inactive: Coprococcus comes 1.01 | Escherichia coli ED1a 1.01 | Escherichia coli IAI1 1.05 | Eubacterium rectale 0.928 | [1] 0.91 | Lactobacillus gasseri 1.16 | Lactobacillus paracasei 0.998 | Odoribacter splanchnicus 0.989 | [2] 0.997 | Parabacteroides merdae 0.976 | Roseburia intestinalis 1.01 | Streptococcus salivarius 1.01

COC(=O)c1cccc(C)c1S(=O)(=O)NC(=O)Nc1nc(OCC(F)(F)F)nc(N(C)C)n1
inactive: Coprococcus comes 0.967 | Escherichia coli ED1a 0.992 | Escherichia coli IAI1 0.997 | Eubacterium rectale 0.963 | [1] 0.956 | Lactobacillus gasseri 1.05 | Lactobacillus paracasei 0.936 | Odoribacter splanchnicus 0.997 | [2] 1.02 | Parabacteroides merdae 0.99 | Roseburia intestinalis 0.984 | Streptococcus salivarius 0.984
